High-throughput results from PubChem BioAssay.
This excerpt belongs to a sample that is enriched for hits.
Shiga inhibitor = blocks Shiga toxin action in Vero cells | Vero cells, Shiga toxin protein synthesis inhibition reporter | inhibition, % at 38.7 µM | actives 9.2% (n = 290,000); in the data active = inhibition mostly above about 28%, no sharp cut-off; inactive = mostly below about 43%; note: 0% is about no effect
NS1 function inh = inhibitors of influenza NS1 protein function; Potency, µM (doses to about 46.1 µM), for inactives: at the top dose activity, positive = more growth; actives 0.4% (n = 270,000); AID 2326; calls by dose curve; note: potency is the fitted concentration of half-maximal effect; actives are rising curves; nearly all actives have a fitted effect of over 50% in size
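A cell-based growth assay was used: compounds that relieve NS1-induced slow growth of budding yeast raise OD600. Assay medium was yeast nitrogen base with ammonium sulphate and -URA supplement, pH 6.0, with 2% galactose.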
LmPK inh = LmPK (Leishmania mexicana) enzyme inhibition. Q27686. purified LmPK, Kinase-Glo ATP luminescence, 1 h. Potency, µM (series often up to 57.5 µM), without a hit: at the highest dose activity change, negative = inhibition, actives largely listed as inhibitors. actives 0.37% (n = 290,000). AID 1721; note: potency is the fitted concentration of half-maximal effect; % is set by controls: 0 for no effect and ±100 for the full control effect
Target sequence (Q27686 whole entry, looked up): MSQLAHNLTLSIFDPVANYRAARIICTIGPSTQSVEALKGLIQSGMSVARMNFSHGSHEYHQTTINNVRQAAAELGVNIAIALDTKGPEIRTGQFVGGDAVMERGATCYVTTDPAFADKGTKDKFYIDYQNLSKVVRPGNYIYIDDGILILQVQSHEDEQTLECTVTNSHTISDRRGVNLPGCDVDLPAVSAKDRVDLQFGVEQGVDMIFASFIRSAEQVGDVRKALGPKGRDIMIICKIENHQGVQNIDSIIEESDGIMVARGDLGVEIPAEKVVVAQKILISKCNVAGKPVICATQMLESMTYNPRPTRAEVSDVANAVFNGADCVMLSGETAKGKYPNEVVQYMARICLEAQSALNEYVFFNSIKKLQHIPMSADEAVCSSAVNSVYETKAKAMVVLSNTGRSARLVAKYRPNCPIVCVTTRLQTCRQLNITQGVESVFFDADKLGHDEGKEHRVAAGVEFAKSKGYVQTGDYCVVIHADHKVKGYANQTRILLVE
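Screened at intermediate enzyme activity to detect both inhibitors and activators: LmPK at 0.1 nM, with a 0.5 nM enzyme column as activation reference. PEP 0.5 mM, ADP 0.1 mM; ATP detected by luminescence after 1 h.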
SARS PLP yeast = blocks SARS-CoV papain-like protease in a yeast assay; S. cerevisiae expressing SARS-CoV PLpro, growth rescue; Potency, µM (titrated, usually from 32.9 µM), for the others: top-dose activity, positive = growth rescue, hits mostly activators; actives 0.19% (n = 330,000); calls by dose curve; note: potency is the fitted concentration of half-maximal effect; 0% is about no effect; nearly all actives have a fitted effect of over 55% in size
TbPYK inhibitor = blocks Trypanosoma brucei pyruvate kinase. Q57TT1. TbPYK enzyme, Kinase-Glo Plus ATP luminescence, 45 min. Potency, µM (titrated, usually from 76.8 µM), inactives show at the highest dose activity, negative = inhibition, usual class: inhibitors. actives 0.12% (n = 410,000). AID 624173; note: potency is the fitted concentration of half-maximal effect; % is set by controls: 0 for no effect and ±100 for the full control effect; nearly all actives have a fitted effect of over 50% in size
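ADP (130 uM final) triggers the TbPYK reaction after compound addition; incubation is 45 min at room temperature. Kinase-Glo Plus is then added and luminescence imaged. Normalized data are fitted to concentration-effect curves.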
Cycloheximide cs = affects cycloheximide protein synthesis inhibition readout, counter-screen; cell reporter, cycloheximide protein synthesis inhibition counterscreen; max response, %; actives 12% (n = 300,000); in the data active = max response mostly above about 13%, no sharp cut-off; inactive = mostly below about 14%; note: read at 38.3 µM for the half of the compounds with a filed dose; 0% is about no effect
An asterisk follows results filed as active; ? = inconclusive; . = no result shown. Unless noted, calls come from the whole dose curve; as a rule, active = well fitted curve in the direction sought with a large enough effect; inconclusive = small, poorly fitted or top-dose-only effect, or another doubt; inactive = no such curve, though single readings can be large; an effect the other way counts as inactive or inconclusive.

SMILES | Shiga inhibitor | NS1 function inh | LmPK inh | SARS PLP yeast | TbPYK inhibitor | Cycloheximide cs
CCOC(=O)N1CCN(c2ncnc3c2cnn3-c2ccc(Cl)cc2)CC1 | -19 | 2% | 4% | 6% | . | 20*
Cc1cccn2c(=O)nc(SCC(=O)NC3CCCCC3)nc12 | . | . | . | -3% | -13% | .
O=C(Nc1nnc(-c2ccncc2)o1)c1ccccc1 | 26 | . | 7% | 3% | -23% | 14
Cc1cc(C)cc(OCCCOc2cccc3cccnc23)c1 | -16 | -109% | 3% | -32% | 0% | 5
O=c1nc2sc3ccccc3n2c(=O)n1-c1ccc(Cl)cc1 | 22 | -2% | 1% | 2% | 7% | 29*
Cc1occc1C(=O)Nc1ccc2c(c1)OCO2 | 78* | -11% | 14µM* | -3% | -16% | 37*
CCOC(=O)c1ccc(NC(=O)NCCN2CCCCC2)cc1 | -1 | -1% | -3% | 3% | -1% | 9.3*
COc1cc(/C=C/c2sc3ccccc3[n+]2CCCS(=O)(=O)[O-])ccc1O | -6 | 9% | 16µM* | -2% | ? | -6
COc1ccc(CC(=O)Nc2cccc(SC)c2)cc1 | 19 | -35% | -5% | -14% | 7% | 17*
COc1ccccc1NS(=O)(=O)c1cccc(NC(=O)c2ccc3ccccc3n2)c1 | 76 | 28% | -7% | 17% | 1% | 17*
CCCn1c(CNc2ccc(Br)cc2)nc2ccccc21 | 39 | -113% | 14% | -23% | 9% | 17*
COc1cccc(NC(=O)COc2ccc(Br)c(C)c2)c1 | 10 | -47% | -6% | -13% | -3% | 12*
O=C(COC(=O)c1ccc(NC(=O)C2CC=CCC2C(=O)O)cc1)c1ccccc1 (centres undefined) | 75* | 2% | 2% | 1% | -1% | 36*
COc1ccc(/C=C(\NC(=O)c2ccc(C)cc2)C(=O)NCCCn2ccnc2)cc1OC | 3 | -1% | -1% | 0% | 5% | -3
O=C1CC(c2nc(-c3ccc(Cl)cc3)no2)CN1c1ccc2c(c1)OCCO2 (centres undefined) | . | . | . | . | 2% | .
O=C(Nc1ccc2c(c1)OCCO2)C(c1ccnc2ccccc12)N1CCC(Cc2ccccc2)CC1 (centres undefined) | . | . | . | . | 2% | .
CCOC(=O)c1c(C)[nH]c(C(C)=NNC(=O)c2cccs2)c1C | . | . | . | -3% | -6% | .
CC[C@@H]1C(=O)[C@H](Cc2ccccc2)[C@H]2CCCC(=O)N3CC[C@@H]1[C@@H]23 | . | . | . | . | 8% | .
O=C(c1ccc(Cl)cc1)c1coc2ccc(O)cc12 | 73* | -17% | -1% | -19% | 1% | 43*
CCCCC1Cc2[nH][nH]c(=O)c2C(c2ccc(Cl)cc2)O1 (centres undefined) | . | . | . | . | -1% | .
N#C/C(=C\c1ccc[nH]1)C(=O)NC1CC1 | -21 | 3% | 1% | -8% | -6% | 2
[N-]=[N+]=NC(c1ccccc1)C(NC(=O)c1cc(C(F)(F)F)cc(C(F)(F)F)c1)c1ccccc1 (centres undefined) | . | . | . | . | 1% | .
CCOC(=O)c1ccc(COC(=O)c2nonc2N)cc1 | 3 | -5% | -3% | 3% | -4% | 22*
NC(=O)c1ccsc1NC(=O)COC(=O)c1ccccc1NCc1ccco1 | 107* | -7% | 16% | -4% | 1% | 33*
CCCCC(c1nnnn1C1CCCC1)N1CCN(C2CCCC2)CC1 (centres undefined) | -20 | 0% | -1% | 6% | -6% | 32*
SMILES | Shiga inhibitor | NS1 function inh | LmPK inh | SARS PLP yeast | TbPYK inhibitor | Cycloheximide cs
COC(=O)c1ccc(NC(=O)c2cccc(N3C(=O)CCC3=O)c2)cc1 | . | . | . | -6% | -2% | .
COc1ccc(C(C(=O)NCc2ccccc2)N(C(=O)Cn2nnc3ccccc32)c2ccc(OC)cc2)cc1 (centres undefined) | . | . | . | . | -8% | .
CC(C)C(C)NC(=O)COc1ccc(OCc2ccccc2)cc1 (centres undefined) | 33 | . | 8% | -4% | 9% | 19
c1ccc2c(c1)Cn1nc(Cc3nc4c(s3)CCCC4)nc1-2 | 74* | -47% | -1% | 3% | -15% | 35*
COC(=O)c1ccc(COc2c(F)c(F)cc(F)c2F)o1 | -5 | 0% | 1% | 1% | 13% | -4
O=C(c1cc(COc2ccccc2)on1)N1CCCC(OCc2cccnc2)C1 (centres undefined) | 7 | -13% | 1% | 14% | -8% | 8
Fc1ccc(CN2CCN(c3ncccn3)CC2)cc1 | -13 | 5% | -11% | 1% | 21% | -2
